Data: ChEMBL document CHEMBL1201862, “PubChem BioAssay data set” (2004)
The campaign covered roughly 400,000 compounds. About 2,100 (0.53%) were called active. Not shown: some 14% with an inconclusive outcome. No rule for the calls is given here. The entries come from a sample that favours actives as a whole.

Biological target: Ataxin-2 (Homo sapiens) (UniProt Q99700)
Assay: qHTS for Inhibitors of ATXN expression.
Format: functional

Sequence of Ataxin-2 (Homo sapiens) (Q99700 whole entry): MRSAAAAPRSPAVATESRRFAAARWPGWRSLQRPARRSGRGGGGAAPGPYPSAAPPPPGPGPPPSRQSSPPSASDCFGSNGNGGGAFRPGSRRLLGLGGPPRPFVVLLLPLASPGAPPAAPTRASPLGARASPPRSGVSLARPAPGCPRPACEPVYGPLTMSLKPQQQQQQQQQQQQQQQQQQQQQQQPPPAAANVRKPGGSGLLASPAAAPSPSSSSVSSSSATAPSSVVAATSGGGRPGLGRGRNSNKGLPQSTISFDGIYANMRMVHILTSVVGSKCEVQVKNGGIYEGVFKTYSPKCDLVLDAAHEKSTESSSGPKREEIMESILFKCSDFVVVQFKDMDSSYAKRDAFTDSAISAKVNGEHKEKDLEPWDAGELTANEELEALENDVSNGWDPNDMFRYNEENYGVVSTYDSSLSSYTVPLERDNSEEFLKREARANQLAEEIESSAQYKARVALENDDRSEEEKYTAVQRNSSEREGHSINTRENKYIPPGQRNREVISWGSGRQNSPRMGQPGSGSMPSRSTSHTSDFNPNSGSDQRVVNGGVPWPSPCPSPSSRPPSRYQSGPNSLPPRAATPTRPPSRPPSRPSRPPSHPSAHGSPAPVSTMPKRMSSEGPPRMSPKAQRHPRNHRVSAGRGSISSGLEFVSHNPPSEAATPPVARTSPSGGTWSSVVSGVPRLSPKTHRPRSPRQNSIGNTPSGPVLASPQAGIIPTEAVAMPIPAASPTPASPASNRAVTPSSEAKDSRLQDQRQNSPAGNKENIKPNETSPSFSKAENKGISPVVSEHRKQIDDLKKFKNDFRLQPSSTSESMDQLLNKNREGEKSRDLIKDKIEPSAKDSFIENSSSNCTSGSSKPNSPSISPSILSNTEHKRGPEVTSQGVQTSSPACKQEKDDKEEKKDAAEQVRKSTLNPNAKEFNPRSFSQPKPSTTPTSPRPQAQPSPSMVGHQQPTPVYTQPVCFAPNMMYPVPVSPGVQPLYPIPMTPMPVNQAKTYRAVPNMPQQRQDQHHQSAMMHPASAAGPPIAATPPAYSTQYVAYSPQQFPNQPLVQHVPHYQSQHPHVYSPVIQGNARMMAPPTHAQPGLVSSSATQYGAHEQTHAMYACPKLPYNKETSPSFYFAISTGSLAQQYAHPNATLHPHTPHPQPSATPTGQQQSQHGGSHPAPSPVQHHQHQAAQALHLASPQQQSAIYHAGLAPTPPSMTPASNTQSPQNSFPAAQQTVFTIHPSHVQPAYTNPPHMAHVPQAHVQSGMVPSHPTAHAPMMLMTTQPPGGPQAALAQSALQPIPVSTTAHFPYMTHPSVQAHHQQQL

| Compound | Potency |
| --- | --- |
| CCc1cc2c(COC(=O)CCNS(=O)(=O)c3cccc(C(F)(F)F)c3)cc(=O)oc2cc1O | inactive |
| CCC(=O)NC1=C(Cl)C(=O)C(NC(=O)CC)=C(Cl)C1=O | 5.01 µM (active) |
| O=C(Nc1ccn(CCCN2CCN(Cc3cccc4ccccc34)CC2)c(=O)n1)OCc1ccccc1 | 14.1 µM (active) |
| Cc1ccc(C(C)NC(=O)C2CCCC2)c(C)c1 (stereo not given) | inactive |
| Cc1cc(-c2ccc(Br)s2)nc(-n2cccc2)n1 | inactive |
| O=C(COc1ccc(Br)cc1)NCCN1CCCC1 | inactive |
| COc1cccc(/C=N/NC(=S)Nc2cccc(C(=O)O)c2)c1O | inactive |
| O=C(CCCCC(=O)NN=Cc1ccc2c(c1)CCC2)NN=Cc1ccc2c(c1)CCC2 | inactive |
| COc1ccc(C23CC4CC(CC(C4)C2)C3)cc1C(=O)NCCN(C)C | 22.4 µM (active) |
| Cc1cccc(NC(=O)c2nc(S(=O)(=O)Cc3ccccc3)ncc2Cl)c1 | 35.5 µM (active) |
| COc1ccc(/C=C2\Oc3cc(OCC(=O)N4CCC[C@H]4C(=O)O)ccc3C2=O)c(OC)c1 | inactive |
| CCOc1cc(C(=O)NC2=NCCS2)cc(OCC)c1OCC | inactive |
| COc1ccc(/C=N/NC(=O)c2cc[nH]n2)cc1Cn1nc(C)c([N+](=O)[O-])c1C | inactive |
| O=S(=O)(c1ccccc1)N1CCN=C1SCc1cccnc1 | inactive |
| O=C1NC(=O)/C(=C\c2ccc(OCc3cccc([N+](=O)[O-])c3)cc2)N1 | inactive |
| CCCN(CCC)S(=O)(=O)c1ccc(C(=O)Nc2sc3c(c2C(=O)OC)CCN(CC)C3)cc1 | inactive |
| c1ccc(-c2nc(N3CCCCC3)nc3ccccc23)cc1 | inactive |
| COC(=O)c1scc(C)c1NC(=O)CSc1ccc(Cl)cc1 | inactive |
| Cc1cc(C(=O)N/N=C/c2cn(C)nc2C)c2ccccc2n1 | inactive |
| COc1ccc2nc(NCCCNC(=O)c3cc(OC)c(OC)c(OC)c3)c(C#N)cc2c1 | inactive |
| Oc1nncc2c3ccccc3n(Cc3cccc(Cl)c3)c12 | inactive |
| Cc1cc(Sc2nc(NC(C)(C)C)nc(N3CCOCC3)n2)nc(Cl)n1 | inactive |
| O=C(OCCC12CC3CC(CC(C3)C1)C2)c1ccc(NCc2cc(O)ccc2O)cc1 | 10 µM (active) |
| Oc1ccc(C[C@H]2CNCCN2CCc2cc(C(F)(F)F)cc(C(F)(F)F)c2)cc1 | 31.6 µM (active) |
| CN(Cc1ccccc1)C(=O)c1ccc(S(=O)(=O)N(C)c2ccccc2)cc1 | inactive |
| CCOC(=O)C1=C(C)c2ccccc2N(C(=O)OC)C1(C)C(=O)OCC (stereo not given) | 35.5 µM (active) |
| Cc1ccc(S(=O)(=O)Nc2cc(C)c(O)c(Sc3nnc(C)[nH]3)c2)cc1 | inactive |

| Compound | Potency |
| --- | --- |
| NS(=O)(=O)c1ccc(CNC(=O)CNC(=O)Cc2ccccc2)cc1 | inactive |
| N#C/C(=C\c1c(Oc2ccccc2Cl)nc2ccccn2c1=O)C(=O)NC1CCS(=O)(=O)C1 (stereo not given) | inactive |
| N#CC1=C(N)N2C(=C(C#N)C1c1ccc(Br)cc1)Nc1ccccc12 (stereo not given) | inactive |
| CCCNC(=O)c1ccc(SCC(=O)N(CC)CC)c([N+](=O)[O-])c1 | inactive |
| CCCCn1nc(NC(=O)c2cccs2)c2cc3ccccc3nc21 | inactive |
| COc1ccc(C)cc1N(C(=O)c1ccccc1F)c1nc2ccccc2s1 | inactive |
| CCCc1c(-c2ccccc2Br)ncn1Cc1ccccc1OC | 31.6 µM (active) |
| CS(=O)(=O)c1nc([N+](=O)[O-])nn1CCCc1ccccc1 | 39.8 µM (active) |
| CC(C)Cc1ccc(C(C)/C=C2/CCC(CN3CCCCC3)C2=O)cc1 (stereo not given) | 35.5 µM (active) |
| COc1ccc(O)c(C(=O)c2coc(=N)c(C(=O)Nc3ccc(SC(F)F)cc3)c2)c1 | inactive |
| Cc1ccccc1CS(=O)(=O)c1nnc([C@H](Cc2ccccc2)NC(=O)OC(C)(C)C)o1 | 35.5 µM (active) |
| O=[N+]([O-])c1cc(-c2ncccn2)c([N+](=O)[O-])s1 | 25.1 µM (active) |
| COC(=O)C(C)N=C(S)N1CCN(c2c(F)cc3c(=O)c(C(=O)O)cn(C4CC4)c3c2OC)CC1C (stereo not given) | inactive |
| Cc1ccccc1CN1CCN(C(=O)c2ccc(S(=O)(=O)NCc3ccco3)cc2)CC1 | inactive |
| COc1ccc(-n2cc(C(=O)c3ccccc3O)cn2)cc1 | inactive |
| CCOCCCN=C(S)N1CCCN(c2nc3cc(C)cc(C)c3cc2C#N)CC1 | inactive |
| C=C(C)COc1ccc(-c2ncncc2-c2ccc(Br)cc2)c(O)c1 | inactive |
| CCO/C(O)=C1/C(CC)=Nc2ccccc2N=C1NS(=O)(=O)c1cccc(C(C)=O)c1 | inactive |
| CCOc1ccccc1NC(=O)C1CCC(CNc2c(N3CCCCC3)c(=O)c2=O)CC1 (stereo not given) | inactive |
| COc1ccc(/C=C/C(=O)C2C(=O)C=C(C)OC2=O)cc1O (stereo not given) | inactive |
| COCCCNC(=O)c1ccc2nc3ccccc3c(=O)n2c1 | inactive |
| NC[C@@H]1O[C@H](C23CC4CC(CC(C4)C2)C3)Cc2c1ccc(O)c2O | 31.6 µM (active) |
| COc1ccc2cc(-c3nc4ccc(C(=O)O)cc4[nH]3)c(=O)oc2c1 | inactive |
| CCCOc1ccc(-c2c(=O)n(OCC(=O)OCC)c3ccccc3[n+]2[O-])cc1 | inactive |
| O=C(c1cn(-c2ccccc2)nc1-c1cccnc1)N1CCN(S(=O)(=O)c2ccccc2F)CC1 | inactive |
| Fc1ccc(C2CC(c3cccs3)=NN2c2ccccc2)cc1 (stereo not given) | inactive |
| Cc1ccccc1NC(=O)c1ccc(N(Cc2ccccc2)S(C)(=O)=O)cc1 | 35.5 µM (active) |

| Compound | Potency |
| --- | --- |
| COCc1cc(C)nc2sc(C(=O)Nc3ccccc3C)c(N)c12 | inactive |
| CC12CC3(C)CC(C)(C1)CC(C(=O)NCc1ccccn1)(C2)C3 | inactive |
| COc1ccc(C(=O)/C(=C\c2ccco2)N2C=CC=CC2=C(C#N)C#N)cc1 | 1.78 µM (active) |
| Oc1cccc2ccc(Nc3ccccn3)nc12 | 39.8 µM (active) |
| CCN1CCN(Cc2c(O)ccc3c2O/C(=C\c2ccc(C)cc2)C3=O)CC1 | inactive |
| Cc1cccc2c(C(=O)O)c3cccc(C)c3nc12 | inactive |
| O=C1c2cccc3c(O)ccc(c23)C(=O)N1Cc1ccco1 | inactive |
| O=S(=O)(CCN1CCN(c2ccccn2)CC1)c1ccc(F)cc1 | inactive |
| CCOC(=O)N1CCN(C(=O)c2cc3cc(C)ccc3[nH]2)CC1 | inactive |
| O=C(c1ccc(S(=O)(=O)N2CCCCC2)cc1)N1CCc2ccccc2C1 | inactive |
| O=C1C=CC2(O[C@H](c3ccccc3)[C@@H](c3ccccc3)O2)[C@H](Sc2ccccc2O)C1 | 2 µM (active) |
| CC(C)c1ccc(/C=C(/C#N)c2nnc(NC(=O)c3ccccc3)s2)cc1 | inactive |
| Cc1ccc(Cc2c(-c3ccco3)nc3ccc(Cl)cn23)cc1 | 25.1 µM (active) |
| COc1ccc2nc(C)cc(N/N=C/c3ccccc3)c2c1 | 31.6 µM (active) |
| CCOc1ccc(NC(=O)CN2CCN(CC(=O)Nc3ccccc3OC)CC2)cc1 | inactive |
| CC(=O)O[C@@H]1C[C@H]2C(C)(C)C(=O)C=C[C@]2(C)[C@H]2CC[C@@]3(C)[C@H](c4ccoc4)OC(=O)[C@H]4O[C@]43[C@@]21C | 31.6 µM (active) |
| COc1cc(/C=C(/C#N)c2nc3ccccc3[nH]2)ccc1OCC(=O)Nc1ccccc1C | inactive |
| OC(COc1ccc(Cl)cc1)CSc1ccccn1 (stereo not given) | inactive |
| COCCNC(=O)c1cnn2c(C(F)(F)F)cc(-c3ccc(C)cc3)nc12 | inactive |
| Cc1ccc(OCCn2cc(/C=N/NC(=O)c3ccncc3)c3ccccc32)cc1 | inactive |
| O=C(c1cccc(F)c1)N1CCCC(C(=O)N2CCN(c3ccccc3)CC2)C1 (stereo not given) | inactive |
| C/C(=C\c1ccccc1)C(=O)c1c(C)cc(C)nc1O | inactive |
| c1ccc2c3c(c(CN4CCCC4)cc2c1)COC3 | inactive |
| CCCN1C(=O)/C(=C/c2c(N3CCNC(=O)C3CC(=O)OCC)nc3c(C)cccn3c2=O)SC1=S (stereo not given) | inactive |
| COc1ccccc1NC(=O)Nc1nnc(Cc2ccc(F)cc2)s1 | inactive |
| Cc1ccc(/C=N/Nc2ccc3ccccc3n2)o1 | inactive |
| COc1ccc(-n2c(=O)/c(=C\c3cccs3)s/c2=C(/C#N)C(=O)NCCN2CCOCC2)cc1 | inactive |

| Compound | Potency |
| --- | --- |
| NC(c1ccccc1)c1csc(Nc2ccc(C(F)(F)F)cn2)n1 (stereo not given) | 35.5 µM (active) |
| CC(=O)Oc1ccc2cc(-c3nc4ccccc4n3C)c(=O)oc2c1 | inactive |
| O=C(O)c1ccc(Cn2cc(/C=C\[N+](=O)[O-])c3ccccc32)o1 | inactive |
| COc1ccc(C2=CC(c3ccccc3Cl)n3nc(-c4ccc(C)cc4)nc3N2)cc1 (stereo not given) | inactive |
| CC[n+]1c(/C=C/C=C/N(C(C)=O)c2ccccc2)sc2ccccc21 | 35.5 µM (active) |
| O=c1nc2c(O)cccn2c2c1c(O)nc1ccccc12 | inactive |
| CC(=O)N/N=C/c1cc(C(C)(C)C)cc(/C=N/NC(C)=O)c1O | inactive |
| O=C(CN1C(=O)NC2(CCCCC2)C1=O)Nc1ccc2c(c1)CCC2 | 28.2 µM (active) |
| Cn1cc(/C=C2\SC(=S)N(NC(=O)c3ccccc3)C2=O)c2ccccc21 | inactive |
| CCc1cnc2c(c1SC(C(C)=O)C(=O)N(C)C)c(=O)n(C)c(=O)n2C (stereo not given) | 39.8 µM (active) |
| Cc1cccc(OCc2nnc(SCC(=O)O)n2-c2ccccc2)c1 | 39.8 µM (active) |
| O=C(C1=C(c2ccccc2)C(=O)c2ccccc2C1=O)c1ccccc1 | 7.08 µM (active) |
| COc1ccc(C(=O)/C=C/c2cn(CC(O)CN(CC(C)C)CC(C)C)c3ccccc23)cc1 (stereo not given) | inactive |
| Cc1ccc(S(=O)(=O)c2cc3ccccc3nc2N)cc1 | inactive |
| CC(Oc1cccc(Cl)c1)C(=O)Nc1nc(-c2ccccn2)cs1 (stereo not given) | 39.8 µM (active) |
| O=C(Nc1cccc(-c2cn3ccccc3n2)c1)c1cccc(Cl)c1 | 39.8 µM (active) |
| Cn1c(-c2cc3ccc(OC(=O)C(C)(C)C)cc3oc2=O)nc2ccccc21 | inactive |
| Cc1ccc(NC(=O)C2CCN(C(=O)c3ccco3)CC2)cc1 | inactive |
| CCN(CC)c1ccc2cc(S(=O)(=O)c3ccc(C)cc3)c(=O)oc2c1 | inactive |
| CCOC(=O)C1=C(C#N)C(C(=O)OCC)c2ncccc21 (stereo not given) | inactive |
| COC(=O)c1cc(=O)n(CCc2ccccc2F)/c(=N/c2ccc(F)c(Cl)c2)s1 | 33.6 µM (active) |
| COc1cccc(CNCCc2c[nH]c3ccccc23)c1OCc1ccccc1F | 28.2 µM (active) |
| CCCn1c(N)c(C(=O)CSc2nncs2)c(=O)[nH]c1=O | inactive |
| CCn1nc(NC(=O)c2ccccc2)c2cc3cccc(C)c3nc21 | inactive |
